The text below walks through data of ChEMBL document CHEMBL3988442, “University of Dundee, Small-Polar-MMV Screening Library” (2021).

Each structure is given as a SMILES string. The campaign covered roughly 48,000 compounds. About 13,000 (27%) showed an effect of 50% or more. The list shows a part of the results.

This experiment relates to Wolbachia pipientis. The experiment can be described thus: Anti-Wolbachia Cell-Based Screen. Format: functional. More on the design: scale not given: in the data most compounds retested in dose-response had high values. As to conditions: 5 µM.
In the case of `O=C(CCN1CCOC(C(F)(F)F)C1)NCc1ccc(Cl)cc1` (stereo not given), the “Percent Effect” value turned out to be -10.12%.
The value for `Cc1ncc(CN(C)C(=O)Nc2cccc(N3CCNC3=O)c2)s1` was -6.99%.
On to `O=C(c1ccc(F)cc1F)N1C[C@@H](O)[C@H](N2CCOCC2)C1`, for which the “Percent Effect” value was 7.48%.
With `CN(C)S(=O)(=O)N1CCN(c2ccnc(N3CCCC3)n2)CC1`, the “Percent Effect” value stood at 6.981%.
In the case of `COc1cccc(CCC(=O)N2CCC[C@@H](N)[C@@H]2c2ccccc2F)c1.Cl`, the “Percent Effect” value is 156.6%.
For `COc1ccc(CC(=O)N2CCCCC2Cn2cccn2)cc1` (stereo not given) the value was 136.1%; for `O=C([C@H]1CCCO1)N1Cc2nccn2CC(COc2cccnc2)C1` (stereo not given in full), 99.26%; for `COCCC1COC2(CCN(C(=O)C3CCC3)CC2)C1` (stereo not given), -7.726%.
For `Cc1cc(C2CCCN2CC(=O)N(CCC#N)c2ccccc2F)on1` (stereo not given) the value was 6%; for `Cc1cccc(C(=O)N2C[C@@H](OCc3cccnc3)[C@H]3OCCC[C@@H]32)n1.O=C(O)C(F)(F)F.O=C(O)C(F)(F)F`, 19.74%; for `CS(=O)(=O)N[C@@H]1CCN(Cc2nccs2)[C@H]1Cc1ccncc1.O=C(O)C(F)(F)F.O=C(O)C(F)(F)F`, -21.66%.
The value for `CC(C)(C)c1cc(C[C@H]2CNCC[C@H]2CC(=O)NC2CCCCC2)no1` was 10.2%; that for `Cc1csc(C(Cc2ccsc2)NC(=O)c2cc(=O)n(C)c(=O)n2C)n1` (stereo not given) was 142.4%.
On to `CN1CCCN(Cc2nc(Cc3ccccc3)n[nH]2)CC1`, for which the “Percent Effect” value is recorded as 19.97%.
For `CCC(C)(CC(=O)OC)NCc1nc(C)no1` (stereo not given) the value was -15.67%; for `CC(C)n1cnc(-c2nc(C(=O)NC3CC3)c3ccccn23)c1`, 100.7%; for `CCOc1ccc(Cl)c(C(=O)N2CCN(CCO)CC2)n1`, -4.151%.
Take `CCOCC1CN(C(=O)c2cccs2)Cc2nn(C)cc21` (stereo not given): the “Percent Effect” value is on record as -4.192%.
As to `Cc1ccnc(C(NC(=O)c2ccc(O)nc2C)C2CC2)n1` (stereo not given), the “Percent Effect” value was 19.85%.
Consider `CC(C)(C)C(=O)N1C[C@@H](F)[C@@H](OCc2nc3ncccc3[nH]2)C1`, for which the “Percent Effect” value is recorded as -11.47%.
The value for `Cc1oc(C(C)C)cc1C(=O)N1C[C@H]2CC[C@@H]1CN(c1ncccn1)C2` was 6.387%.
The value for `O=C(NCCc1ccccc1)NCCN1CCC(c2cccs2)CC1` was 129.5%; that for `CS(=O)(=O)N1CCCCC12CCN(c1nncs1)CC2` was -20.36%.
The value for `CCN1C[C@@H](C(=O)O)[C@H](c2cccc(OC)c2)C1` was 8.176%; that for `CCN(CC)c1ccc(C2C3=C(COC3=O)Nc3[nH]nc(C)c32)cc1` (stereo not given) was 4.109%.
Consider `COc1ccc2[nH]c(CNc3cc(C4CCNCC4)nc(C)n3)cc2c1`, for which the “Percent Effect” value is on record as -0.5265%.
The value for `CC(C)c1cc(NCC2(Cn3cccn3)CC2)nc(N)n1` was 7.043%.
For `CNc1cc(C2CCCN2C(=O)CCc2ccccc2F)ccn1` (stereo not given) the value was 87.66%; for `Cc1nccn1-c1cccc(C2CCCN(C3CCCC3)C2)n1` (stereo not given), 98.22%.
Consider `CC(NC(=O)CCc1cccs1)c1nnc2n1CCC2` (stereo not given), for which the “Percent Effect” value was -2.805%.
The value for `C=Cc1ccc(C(=O)N2CCCC(Nc3ccc(OC)cc3)C2)cc1` (stereo not given) was 13.35%.
The value for `Cc1nn(C)c2ncc(S(=O)(=O)N3CCCC(C(N)=O)C3)cc12` (stereo not given) was -2.512%; that for `Cc1ccccc1CCCN(C)S(C)(=O)=O` was 5.397%; that for `CC(C)(C(=O)N1CCC(C(N)=O)C1)c1ccccc1F` (stereo not given) was 2.701%.
For `O=C(CC1CC1)N1CCC2(CC1)CN(c1cccnc1)C(=O)CO2.O=C(O)C(F)(F)F` the value was 86.93%; for `O=C(COc1ccccc1)NCC1CCN(Cc2ccsc2)CC1`, 115.8%.
In the case of `CN1CCN([C@@H]2CCN(C(N)=O)[C@H]2Cc2ccccc2)CC1`, the “Percent Effect” value amounted to -47.59%.
For `COCCN(C)C[C@@H]1CN(C(=O)c2cccc(C#N)c2)C[C@@H]1CO` the value was 104.9%; for `Cc1cc(NC(=O)NCC(C)N2CCOCC2)n(C)n1` (stereo not given), 113%.
For `COc1cnc(CN2CCN(CC(C)C)C(=O)C2C)cc1O` (stereo not given) the value was -7.655%.
The value for `Cc1ccc(C)c(OC(C)C(=O)NCCNc2cccnc2)c1` (stereo not given) was 16.95%; that for `CNc1ncc(CN(C)Cc2cc(O)c3cc(F)ccc3n2)cn1` was -2.585%; that for `O=C(N[C@@H]1CNCCC[C@H]1O)c1ccc(OCCN2CCCC2)cc1` was 0.07573%.
Take `O=C(c1csc(-c2nnc[nH]2)n1)N1CCCCC1Cn1cccn1` (stereo not given): the “Percent Effect” value is given as 114.8%.
Take `Cc1nc(C2CCCN2CCCNS(C)(=O)=O)no1` (stereo not given): the “Percent Effect” value is reported as 5.107%.
The value for `C=C(C)COc1ccccc1C(=O)N1CCC2(CC1)CN(C)CCN2C` was 12.34%; that for `CN(C)C(C(=O)N1Cc2ccccc2C1)c1ccccc1F` (stereo not given) was -6.272%; that for `CCc1c(C(=O)N2CCC3(CCCN(CCO)C3=O)C2)csc1C` (stereo not given) was 7.73%.
Turning to `CCC(=O)N1CCC2(COCc3c(C)nc(NCc4ccco4)nc32)C1` (stereo not given), the “Percent Effect” value is reported as 0.949%.
The value for `FC(F)(F)c1ccc2nc([C@H]3CCN(C4CCC4)C3)[nH]c2c1` was 0.6058%.
In the case of `Cc1nn(C)c(C)c1CCC(=O)Nc1cccn(C)c1=O`, the “Percent Effect” value was 0.3485%.
The value for `O=C1Nc2ccccc2/C1=C1\CCCCN1` was 114.3%.
For `Cc1nc(NC(C)C)nc2c1CN(Cc1cccs1)CC2` the value was 0.7721%; for `CC1Cc2ccccc2N1Cc1occc1C(=O)O` (stereo not given), -32.9%; for `CC(C)Nc1nc(-c2ccccc2)nc2c1CCN(C(=O)CC#N)CC2`, 98.77%.
The value for `CN1C(=O)CC(c2cnn(C)c2)C12CCN(C(=O)c1ccc[nH]1)CC2` (stereo not given) was -12.5%.
Take `Cc1ccc(CC2COCCN(Cc3ccccc3)C2)nc1` (stereo not given): the “Percent Effect” value is on record as 76.14%.
For `COc1cccc(SCC(=O)N2CCC(N3CCCC(O)C3)CC2)c1` (stereo not given) the value was 2.194%.
With `CN(CCCO)c1nc(-c2ccc(C(N)=O)cc2)nc2c1CCNC2`, the “Percent Effect” value is on record as 101.5%.
The value for `NC(=O)c1cnn2c1NCC(CNCCCOc1ccccc1F)C2` (stereo not given) was -5.67%; that for `O=C(CCN1CCOC(C(F)(F)F)C1)NCc1cccc(Cl)c1` (stereo not given) was -5.951%.
For `O=C(N1CCOCC1)N1CCc2ncnc(Oc3cccnc3)c2CC1.O=C(O)C(F)(F)F` the value was 0.6158%; for `CN1CCC(NC(=O)NCc2csc(Br)c2)CC1`, -1.868%; for `CSCC(=O)N(Cc1ccccn1)Cc1ccccc1C`, -1.935%.
As to `Nc1ncncc1-c1noc([C@@H]2CCCN2CC2CC2)n1`, the “Percent Effect” value is on record as -1.832%.
For `COCCCNC(=O)CN(C)C(=O)c1cc(C)ccc1O` the value was -8.655%; for `O=C(CN1CCCCC1)Nc1ncc(Br)cc1Br`, 116.4%.
On to `CN(Cc1noc2c1CCCC2)C(=O)Cn1c(=O)cnc2ccccc21`, for which the “Percent Effect” value is listed as 5.556%.
For `CCS(=O)(=O)NC1CCc2c(ccc(=O)n2CC2CC2)C1` (stereo not given), the “Percent Effect” value is listed as 2.839%.
The value for `CN(C)S(=O)(=O)N1C[C@H](Oc2cccnc2)[C@H]2OCCC[C@H]21.O=C(O)C(F)(F)F` was 21.05%; that for `Cc1cnn(-c2ccc(S(=O)(=O)N(C)CC(F)F)cc2F)c1` was 2.178%; that for `CN(Cc1cc(C(C)(C)C)n[nH]1)C(=O)c1cn2ccsc2n1` was 85.98%.
For `CCOCC1CN(c2ccc(C)nn2)Cc2nn(CC)cc21.O=C(O)C(F)(F)F.O=C(O)C(F)(F)F` (stereo not given) the value was 10.42%; for `CN(C)C(=O)CCC(=O)N1CCC2(CC1)COC2`, -20.99%.
For `CN(Cc1ccco1)C1CCC12CCN(C(=O)N1CCCC1)CC2.O=C(O)C(F)(F)F` (stereo not given) the value was -11.51%; for `CN(C)CCO[C@H]1CN(Cc2cccc(C#N)c2)[C@@H]2COC[C@H]12.O=C(O)C(F)(F)F.O=C(O)C(F)(F)F`, -16.47%; for `Cc1nc2ccc(C(=O)N3CCN(CCO)[C@@H]4CS(=O)(=O)C[C@@H]43)cc2o1`, -12.01%.
In the case of `Cc1cc(NC(=O)CCN2CCCCC2Cn2cncn2)no1` (stereo not given), the “Percent Effect” value is on record as 123.3%.
Consider `CCCc1n[nH]c(C2CN(C(=O)c3ccc[nH]3)CCO2)n1` (stereo not given), for which the “Percent Effect” value was determined as 125.3%.
For `CC(C)n1cc(C(=O)NCCc2cn3ccsc3n2)cn1` the value was -2.025%; for `c1cnc(N2C[C@H]3CCC[C@@H](CN4CCCC4)[C@H]3C2)nc1`, -23.6%; for `COCCNc1nnc(-c2ccc(C)nc2)s1`, 135.2%.
The value for `CN(C)C1CCCN(C(=O)c2ccc3sc4c(c3c2)CCNC4=O)CC1` (stereo not given) was -3.9%; that for `COc1cc(C)c2c(c1C)C[C@H]([C@H](C)C(=O)O)CC2` was -11.67%; that for `CC1CCCN(CCCNC(=O)c2cn(C)nc2-c2cccnc2)C1` (stereo not given) was -7.015%.
For `CCCc1noc(CN(C)C(=O)C2COc3ccccc3C2)n1` (stereo not given) the value was -0.2082%; for `O=C(Cn1ccc2ncccc2c1=O)N1CCSCC1`, -22.33%.
As for `CC(NC(=O)Cc1ccon1)c1ccc(OCC2CC2)c(F)c1` (stereo not given), the “Percent Effect” value was 0.6015%.
For `CC(C)c1ocnc1C(=O)N1CCCC(c2ccn[nH]2)C1` (stereo not given) the value was -7.734%.
For `Cc1ccc2[nH]c(CN(C)c3cc(CCN)nc(C)n3)nc2c1` the value was 1.379%; for `Cc1cc2c(cc1C)C(NCc1nnc3n1CCCCC3)CCCO2` (stereo not given), 3.518%.
Consider `Cc1nc2c(c(C)c1CC(=O)NCc1cccc(C#N)c1)c(=O)[nH]n2C`, for which the “Percent Effect” value amounted to 1.091%.
Turning to `Cc1cc(F)ccc1C(=O)N1CCN(C)C2(CCC(=O)N(C)CC2)C1` (stereo not given), the “Percent Effect” value stood at 91.8%.
The value for `CC(Cn1cccn1)C(=O)N1CCC(NS(C)(=O)=O)CC1` (stereo not given) was -5.413%; that for `Cc1ccc(CS(=O)(=O)CC(=O)NCCCOC(C)C)cc1` was 104.7%; that for `O=C(C1CC=CC1)N1CC[C@@H]2O[C@@H](COCC3CCOCC3)CC[C@@H]21` was -9.606%.
In the case of `Cc1noc(C)c1-c1cccc(C2CN(CC(=O)N(C)C)CCO2)n1.O=CO` (stereo not given), the “Percent Effect” value is reported as 138.9%.
For `CCOC(C)c1noc(CN2CCCN(c3ccccn3)CC2)n1` (stereo not given) the value was 3.417%.
For `CSc1ccsc1C(=O)N1CCN(CC(C)(C)O)CC1` the value was 6.232%.
The value for `Cc1noc(CCNC(=O)C2CSCN2C(=O)C2CCCC2)n1` (stereo not given) was 1.723%.
